# In PubChem BioAssay (EPA / NIEHS):
# Calls of active or inactive are those of the source. Rule for the calls: active = hit-call score of the fitted dose curve at least 0.9, where 1 is the maximum; inactive = score below 0.9.
# Assays:
# [1] = target: Transcription factor E2F1 (Homo sapiens) (UniProt Q01094); test: ATG_E2F_CIS: Attagene CIS-FACTORIAL HepG2 Assay for human E2F Transcription Factor 1 (AID 2282935); settings: HepG2 Attagene cis-reporter, E2F reporter RNA transcripts; actives raise or lower the signal
# Outline: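 Total RNA from 24 h-treated, reporter-transfected HepG2 cells undergoes DNase I treatment, oligo(dT) reverse transcription, PCR and 6-FAM primer extension before capillary electrophoresis.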
# [2] = ATG_E_Box_CIS: Attagene CIS-FACTORIAL HepG2 Assay for human Enhancer Box (E-box) (AID 2282936); settings: HepG2 E-box cis-reporter transcription, actives raise or lower the signal
# Outline: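 DMSO served as negative control and baseline for bidirectional fitting. Human hepatoma HepG2 cells, transiently transfected with cis-reporter constructs, were dosed 24 h; reporter mRNA read by RT-PCR and capillary electrophoresis.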
# [3] = ATG_M_61_CIS: Attagene CIS-FACTORIAL HepG2 Assay for M61 Transcription Factor (Internal Marker) (AID 2282937); settings: HepG2 Attagene CIS-FACTORIAL M61 internal marker reporter; actives raise or lower the signal
# Outline: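 Multiplexed reporter mRNA assay, HepG2 human hepatoma cells, 24 h treatment. Signal: FAM-labelled, HpaI-digested RT-PCR fragments by CE. Fit: bidirectional, baseline DMSO.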
# [4] = ATG_EGR_CIS: Attagene CIS-FACTORIAL HepG2 Assay for human Early Growth Response 1 (EGR1) (AID 2282938); settings: HepG2 Attagene CIS-FACTORIAL EGR reporter mRNA; actives raise or lower the signal
# Outline: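 Multiplexed cis-reporter system in human hepatoma HepG2 cells, transiently transfected. Cells are dosed for 24 h; reporter transcripts are amplified, fluorescently tagged and sized by capillary electrophoresis, with DMSO as negative control.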
# [5] = ATG_M_19_CIS: Attagene CIS-FACTORIAL HepG2 Assay for M19 Transcription Factor (Internal Marker) (AID 2282939); settings: HepG2 Attagene CIS-FACTORIAL M19 internal marker reporter; actives raise or lower the signal
# Outline: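 Chemical-treated HepG2 (24 h) with MRTU constructs; reporter transcripts detected by fluorescent RT-PCR fragment analysis on capillary electrophoresis. Internal background marker, DMSO as baseline.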
# [6] = ATG_ERE_CIS: Attagene CIS-FACTORIAL HepG2 Assay for Estrogen Response Element (ERE) (AID 2282940); settings: HepG2 ERE cis-reporter, Attagene RNA transcript; actives raise or lower the signal
# Outline: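 Human liver cells (HepG2) bearing transiently transfected, promoter-regulated reporter units were exposed 24 h. Reporter mRNA induction was detected by capillary electrophoresis of labelled RT-PCR products and fitted bidirectionally to DMSO.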
# [7] = ATG_Ets_CIS: Attagene CIS-FACTORIAL HepG2 Assay for human Erythroblast Transformation Specific (ETS) (AID 2282941); settings: HepG2 ETS cis-reporter transcription, actives raise or lower the signal
# Outline: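 HepG2 cells transiently transfected with cis-promoter reporter transcription units were dosed for 24 h; reporter mRNA was measured by RT-PCR, 6-FAM primer extension, HpaI digestion and capillary electrophoresis, with bidirectional fitting against DMSO baseline.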
# [8] = target: Hepatocyte nuclear factor 3-beta (Homo sapiens) (UniProt Q9Y261); test: ATG_FoxA2_CIS: Attagene CIS-FACTORIAL HepG2 Assay for human Forkhead box A2 (FOXA2) (AID 2282942); settings: HepG2 cis-reporter transcription factor activity, 24 h; actives raise or lower the signal
# Outline: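 Multiplexed cis-element reporter assay in transiently transfected HepG2. Twenty-four hours post-dosing, RNA was reverse-transcribed, amplified, FAM-labelled, HpaI-digested and separated by CE. Activity gain or loss relative to DMSO.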
# [9] = ATG_FoxO_CIS: Attagene CIS-FACTORIAL HepG2 Assay for human Forkhead box O (FoxO) (AID 2282943); settings: HepG2 Attagene cis-reporter, FoxO element, mRNA; actives raise or lower the signal
# Outline: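 Human hepatoma HepG2 cells carry transiently introduced reporter transcription units controlled by cis promoter elements. Chemical treatment lasted 24 h, and mRNA signal was compared with DMSO.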
# [10] = ATG_GATA_CIS: Attagene CIS-FACTORIAL HepG2 Assay for human GATA Binding Protein (AID 2282944); settings: HepG2 GATA cis-element reporter, Attagene multiplex mRNA; actives raise or lower the signal
# Outline: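 Transfected cis-reporter HepG2 cells were treated with chemicals for 24 hours. Total RNA was then converted to cDNA, amplified with reporter-specific primers and analysed by fluorescent capillary electrophoresis, using DMSO-treated wells as baseline.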
# Chain of Hepatocyte nuclear factor 3-beta (Homo sapiens) (Q9Y261 whole entry, looked up): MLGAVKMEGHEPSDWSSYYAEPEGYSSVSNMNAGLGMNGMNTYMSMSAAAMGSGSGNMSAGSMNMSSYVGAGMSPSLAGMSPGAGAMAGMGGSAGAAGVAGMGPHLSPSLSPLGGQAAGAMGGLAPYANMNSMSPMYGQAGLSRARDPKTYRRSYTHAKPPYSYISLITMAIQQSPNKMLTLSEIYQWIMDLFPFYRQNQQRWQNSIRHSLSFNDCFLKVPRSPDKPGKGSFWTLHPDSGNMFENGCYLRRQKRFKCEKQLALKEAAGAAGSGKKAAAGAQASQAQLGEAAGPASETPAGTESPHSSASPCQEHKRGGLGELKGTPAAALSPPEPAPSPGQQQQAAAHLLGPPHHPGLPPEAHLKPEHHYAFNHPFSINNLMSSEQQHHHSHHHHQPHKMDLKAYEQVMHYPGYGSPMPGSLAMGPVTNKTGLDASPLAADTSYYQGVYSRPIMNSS
# Chain of Transcription factor E2F1 (Homo sapiens) (Q01094 whole entry, looked up): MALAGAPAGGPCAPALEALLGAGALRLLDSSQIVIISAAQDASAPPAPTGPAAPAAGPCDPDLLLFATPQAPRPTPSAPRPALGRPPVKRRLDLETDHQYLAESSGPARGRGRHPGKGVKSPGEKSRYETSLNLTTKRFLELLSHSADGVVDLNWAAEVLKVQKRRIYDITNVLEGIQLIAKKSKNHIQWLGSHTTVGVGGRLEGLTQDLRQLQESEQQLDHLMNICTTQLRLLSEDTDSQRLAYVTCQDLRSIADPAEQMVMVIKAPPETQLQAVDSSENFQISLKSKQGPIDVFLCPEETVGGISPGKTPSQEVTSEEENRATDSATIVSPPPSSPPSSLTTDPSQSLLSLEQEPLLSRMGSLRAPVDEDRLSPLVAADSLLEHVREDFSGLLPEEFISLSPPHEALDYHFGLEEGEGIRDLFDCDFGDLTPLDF
Compound,outcome [1],outcome [2],outcome [3],outcome [4],outcome [5],outcome [6],outcome [7],outcome [8],outcome [9],outcome [10],AC50 [2],AC50 [4],AC50 [6],AC50 [7],AC50 [9]
C=C1CC[C@H]2O[C@]2(C)CC[C@@H]2[C@@H]1CC2(C)C,inactive,inactive,inactive,inactive,inactive,inactive,inactive,inactive,inactive,inactive,–,–,–,–,–
O=S1(=O)CC(Cl)(Cl)C(Cl)(Cl)C1,inactive,–,inactive,–,inactive,inactive,inactive,inactive,inactive,inactive,2.8 µM (active),6.17 µM (active),–,–,–
CN(C)C,inactive,inactive,inactive,inactive,inactive,inactive,inactive,inactive,inactive,inactive,–,–,–,–,–
CCCCCCCCCCCCCCCCCC(=O)OCCCCCCCCCCCCCC(C)C,inactive,inactive,inactive,inactive,inactive,–,inactive,inactive,inactive,inactive,–,–,28.7 µM (active),–,–
CC(=O)OC(C)(C)C,inactive,inactive,inactive,inactive,inactive,inactive,inactive,inactive,inactive,inactive,–,–,–,–,–
CCCCCCCCSCc1cc(C)c(O)c(CSCCCCCCCC)c1,inactive,inactive,inactive,inactive,inactive,inactive,inactive,inactive,inactive,inactive,–,–,–,–,–
COc1ccc(C(C)=O)cc1,inactive,inactive,inactive,inactive,inactive,inactive,inactive,inactive,inactive,inactive,–,–,–,–,–
CCCCCc1cccc(=O)o1,inactive,inactive,inactive,inactive,inactive,inactive,inactive,inactive,inactive,inactive,–,–,–,–,–
Cc1cc(O)c2c(c1)C(=O)c1cc(O)cc(O)c1C2=O,inactive,inactive,inactive,inactive,inactive,–,–,inactive,–,inactive,–,–,0.602 µM (active),19.3 µM (active),26.2 µM (active)
O=C(O)c1ccccc1O,inactive,inactive,inactive,inactive,inactive,inactive,inactive,inactive,inactive,inactive,–,–,–,–,–
CCCCCCC(C)O (stereo not given),inactive,inactive,inactive,inactive,inactive,inactive,inactive,inactive,inactive,inactive,–,–,–,–,–
CCCCC(CC)COCCO (stereo not given),inactive,inactive,inactive,inactive,inactive,inactive,inactive,inactive,inactive,inactive,–,–,–,–,–
NC(N)=NC(N)=NCCc1ccccc1,inactive,inactive,inactive,inactive,inactive,inactive,inactive,inactive,inactive,inactive,–,–,–,–,–
CC(C)(C)C1CCC(O)CC1 (stereo not given),inactive,inactive,inactive,inactive,inactive,–,inactive,inactive,inactive,inactive,–,–,32.8 µM (active),–,–
CC(C)C(=O)c1ccccc1,inactive,inactive,inactive,inactive,inactive,–,inactive,inactive,inactive,inactive,–,–,0.5 µM (active),–,–
CC/C=C\CCCCO,inactive,inactive,inactive,inactive,inactive,inactive,inactive,inactive,inactive,inactive,–,–,–,–,–
OC[C@H]1O[C@@H](O[C@H]2[C@H](O)[C@@H](O)[C@H](O)O[C@@H]2CO)[C@H](O)[C@@H](O)[C@H]1O,inactive,inactive,inactive,inactive,inactive,inactive,inactive,inactive,inactive,inactive,–,–,–,–,–
O=C(O)CS,inactive,inactive,inactive,inactive,inactive,inactive,inactive,inactive,inactive,inactive,–,–,–,–,–
OCCCO,inactive,inactive,inactive,inactive,inactive,inactive,inactive,inactive,inactive,inactive,–,–,–,–,–
CCCCCCCCCC(=O)OCC,inactive,inactive,inactive,inactive,inactive,inactive,inactive,inactive,inactive,inactive,–,–,–,–,–
C1CCCNCC1,inactive,inactive,inactive,inactive,inactive,inactive,inactive,inactive,inactive,inactive,–,–,–,–,–
Nc1ccc(O)c(N)c1,inactive,inactive,inactive,inactive,inactive,inactive,inactive,inactive,inactive,inactive,–,–,–,–,–
CCCCCCOC(C)=O,inactive,inactive,inactive,inactive,inactive,inactive,inactive,inactive,inactive,inactive,–,–,–,–,–
COC(=O)c1cccc(C(=O)OC)c1,inactive,inactive,inactive,inactive,inactive,inactive,inactive,inactive,inactive,inactive,–,–,–,–,–
CC(C)CCCC(C)(C)O,inactive,inactive,inactive,inactive,inactive,inactive,inactive,inactive,inactive,inactive,–,–,–,–,–
C=C1CC/C=C(\C)CC[C@@H]2[C@@H]1CC2(C)C,inactive,–,inactive,inactive,inactive,–,inactive,inactive,inactive,inactive,94.9 µM (active),–,33.8 µM (active),–,–
